ssDAF12 agonist: activates DAF-12 receptor from parasite S. stercoralis | activation, % at 6.8 µM | 370,000 compounds, 1% hits | HEK293 ssDAF-12/GRIP1 lit1-tk-luc reporter, luminescence; % of 3 µM dafachronic acid response | AID 652126;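 active = activation above the mean over all tested compounds plus 3 SD, cut at about 0.9% in these data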;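 also: 0% = DMSO-only wells and 100% = 3 µM delta7-dafachronic acid wells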
SMARCA2 activ: activators of SMARCA2 function; MG213 cells, MMTV-luciferase reporter, dexamethasone, overnight; activation, % at 9.1 µM; 370,000 compounds, 1% hits; in the data active = activation above about 7.8%;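 also: 0% = vehicle wells and 100% = reference activator wells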
hcDAF12 agonist: activators of H. contortus DAF-12 nuclear receptor. HEK293 hcDAF-12 lit1-tk-luc reporter, luminescence; 0% DMSO, 100% Δ7-dafachronic acid. activation, % at 6.8 µM. 370,000 compounds, 1.4% hits. AID 652067;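 active = activation above the mean of all tested compounds plus 3 SD, cut at about 5.5% in these data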;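 also: 100% = response to 3 µM Δ7-dafachronic acid high control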
DAX1 inh-1: NR0B1 (DAX1) inhibition. inhibition, % at 6.75 µM. 340,000 compounds, 0.99% hits. P51843. HEK293 Gal4-DAX1 luciferase reporter, luminescence;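 active = inhibition above the mean over all tested compounds plus 3 SD, cut at about 4.2% in these data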;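 also: 0% = DAX1-transfected cells with DMSO and 100% = empty-vector control cells with DMSO; inhibition shows as a rise in luminescence from relieved DAX1 repression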
Target sequence (P51843 207-470 limits assumed): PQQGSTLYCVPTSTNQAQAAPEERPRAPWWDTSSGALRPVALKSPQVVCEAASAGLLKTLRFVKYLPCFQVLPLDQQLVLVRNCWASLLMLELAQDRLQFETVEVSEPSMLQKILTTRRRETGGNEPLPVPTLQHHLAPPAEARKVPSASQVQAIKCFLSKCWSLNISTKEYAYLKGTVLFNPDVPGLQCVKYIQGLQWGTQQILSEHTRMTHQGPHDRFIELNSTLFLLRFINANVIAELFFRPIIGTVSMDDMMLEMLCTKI
DAX1 inh-2: blocks DAX1 repression of SF-1 activated StAR promoter | 370,000 compounds, 1.1% hits | HEK293T StAR-luciferase reporter, SF-1/DAX-1 repression relief | inhibition, % at 6.8 µM | AID 652010;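 active = inhibition above the mean over all tested compounds plus 3 SD, cut at about 3.6% in these data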;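 also: 0% = DAX-1 cells with DMSO and 100% = cells lacking DAX-1 with DMSO; higher inhibition means more luminescence from relief of DAX-1 repression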
hgDAF12 agonist: activates the H. glycines DAF-12 receptor ligand-binding domain; AID 687014; HEK293 GAL4-hgDAF12 UAS-luciferase reporter, agonist luminescence; normalized to butyrate control; activation, % at 6.8 µM; 370,000 compounds, 1.8% hits;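 active = activation above a cutoff set at the mean of all screened compounds plus 3 SD, cut at about 10% in these data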;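 also: 0% = DMSO wells and 100% = sodium butyrate wells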
The depositor's hits bear a star; x = no result given. A selection: hits, their analogues and other compounds. The true share with any hit is near 4.8%.

SMILES | ssDAF12 agonist | SMARCA2 activ | hcDAF12 agonist | DAX1 inh-1 | DAX1 inh-2 | hgDAF12 agonist
COc1ccc2nc(SCC(=O)Nc3ccc4c(c3)CCC4)[nH]c2c1 | -2 | 2 | -2 | -1 | 0 | 7
O=C(NNS(=O)(=O)c1ccccc1)C(O)(c1ccccc1)c1ccccc1 | -2 | -2 | 2 | 0 | 0 | 2
CC(C)c1ccc(N2C(=O)CC(NNC(=O)c3cccnc3)C2=O)cc1 (stereo not given) | -1 | 7 | 0 | 5.6* | 0 | 1
CC(=O)Nc1ccc(S(=O)(=O)NCC(=O)NCCCc2ccccc2)cc1 | -1 | -3 | 0 | -2 | 0 | -4
COc1cc(S(=O)(=O)N(C)Cc2ccc3c(c2)OCCO3)ccc1NC(C)=O | -1 | -5 | -1 | -1 | 0 | -2
COCCn1c(SCC(=O)Nc2ccc(F)cc2)nc2c([nH]c3ccccc32)c1=O | 0 | -3 | 5 | -1 | 0 | 3
Cc1ccc2c(c1)c1c3n2CCN(CCC#N)C3CCC1 (stereo not given) | 0 | -4 | 1 | 4.5* | 0 | -1
O=C(O)C1=C(OCc2ccc(F)c(F)c2)C(=O)NCC1 | 0 | -1 | 0 | x | 1 | 2
CCCn1c(C)cs/c1=N\C(=S)Nc1ccccc1 | -1 | 0 | 1 | 0 | 0 | -1
CC(=O)Nc1ccccc1C(=O)C(=O)Nc1ccc(C)c(C)c1 | -1 | 2 | 0 | 3 | 2 | 11*
Cc1cccc(C)c1-n1nnnc1C1c2ccccc2C(=O)N1CCOc1ccccc1 (stereo not given) | 0 | 0 | 2 | x | -1 | 0
CCn1c(=O)n2n(c1=O)[C@H]1C[N+](Cc3ccc4c(c3)OCO4)=C(N)NC1=C(C)C2 | -1 | x | -4 | x | x | 2
COc1ccc(NC(=O)c2ccc(-c3c(C)noc3C)c3ccoc23)cn1 | -1 | 1 | -3 | x | -1 | -4
Cc1ccc(Cl)cc1N1CCN(C(=O)C2CCN(S(C)(=O)=O)CC2)CC1 | -1 | -1 | -1 | -3 | -1 | -3
Cc1ccc2cc3cc(C(=O)N4CCCCC4C)oc3nc2c1 (stereo not given) | 1.0* | 1 | 5.9* | 0 | 4.2* | 12*
COc1ccc(-c2c(-c3cccc(C)c3)oc3ccc(-c4ccc5c(c4)OCO5)cc23)cn1 | -1 | 1 | -1 | 1 | 1 | 2
COc1cccc(NC(=O)c2nnn(CCc3ccccc3)c2N)c1 | -1 | 4 | 0 | 6.0* | 0 | 9
COc1cc(C)c(C(=O)Oc2cc(C)c(C(=O)O)c(O)c2C)c(OC)c1C | -1 | 4 | 0 | 4.3* | -2 | 3
O=C(NCCN1CCOCC1)c1ccc(CS(=O)(=O)c2c(Cl)cccc2Cl)o1 | -1 | -1 | -2 | 7.2* | 0 | -2
CCc1ccc(-c2nc(SCC(=O)NC3CCS(=O)(=O)C3)n[nH]2)cc1 (stereo not given) | 0 | 0 | 1 | 3 | 3.6* | 0
O=C(COC(=O)CN1C(=O)NC2(CCCC2)C1=O)Nc1ccccc1C(F)(F)F | -1 | -3 | 0 | 12* | 2 | 0
Oc1ccc2c(c1)c1c3n2CCNC3CCC1 (stereo not given) | x | x | x | 2 | x | x
Cc1ccc(C)n1-c1nnc(N2CCC(C(=O)N3CCN(C)CC3)CC2)s1 | -1 | 1 | 2 | 2 | 0 | -3
O=CNc1ccc2c(c1)Cc1cc([N+](=O)[O-])ccc1-2 | -1 | 4 | 0 | -3 | -4 | 8
O=C(NCC(=O)N1CCCCCC1)c1ccc(Br)cc1 | -1 | 3 | 0 | 4.4* | 0 | 2
SMILES | ssDAF12 agonist | SMARCA2 activ | hcDAF12 agonist | DAX1 inh-1 | DAX1 inh-2 | hgDAF12 agonist
COC(=O)Cc1ccc(NC(=S)N2CCCC(CO)C2)cc1 (stereo not given) | 1 | 2 | 4 | -2 | 1 | 10*
Cc1cc(C)n(-c2ccc(C(=O)Nc3ccc(N4CCOCC4)cc3)cc2)n1 | -1 | -2 | 0 | 0 | -1 | 2
S=C(NN=C1C2CC3CC(C2)CC1C3)Nc1ccccc1 | 1.2* | 1 | 6.1* | 0 | 2 | 4
COc1ccc(OCC(=O)Nc2ccc(S(=O)(=O)Nc3cc(C)on3)cc2)cc1 | 0 | -1 | 1 | -1 | 1 | -1
CCOC(=O)c1ccc(NC(=O)NC2=NCCS2)cc1 | -1 | 7 | 1 | 0 | 1 | 11*
CCOc1ccccc1C(=O)NN1C(=O)CCC1=O | 1.0* | -3 | 4 | 3 | 0 | 4
O=c1c2ccccc2oc2cc(NCCCN3CCOCC3)ccc12 | 0 | 6 | 4 | 2 | 3 | 12*
CC1CCN(c2c(NCc3ccc(C(=O)N4CCN(C5CCCCC5)CC4)cc3)c(=O)c2=O)CC1 | -1 | -1 | 1 | -1 | 2 | -1
Cc1ccc2c(C)c(C(=O)N3CCN(Cc4ccc5c(c4)OCO5)CC3)oc2c1C | 0 | 4 | 5.8* | 0 | 2 | 10
CC1CN(S(=O)(=O)c2ccc(C(=O)Nc3nc(-c4cc5ccccc5o4)cs3)cc2)CC(C)O1 (stereo not given) | -1 | -4 | -2 | -1 | 0 | -2
O=C(NCc1cccs1)c1noc2c1CCCC2 | -2 | 2 | -1 | -1 | 0 | 5
O=C(Nc1cc(Oc2ccc(Cl)cc2)cc([N+](=O)[O-])c1)c1ccco1 | -1 | -2 | 5.6* | -1 | 0 | -2
CC(=O)NC(=S)Nc1ccccc1F | -1 | 0 | -1 | 6.3* | 0 | -1
CCCC(=O)Oc1cccc(C2NC(=O)c3ccccc3O2)c1 (stereo not given) | 1 | 1 | -2 | 2 | 0 | 0
CCNS(=O)(=O)c1ccc(-c2ccc(-n3cnnn3)cc2)cc1 | -1 | 3 | 0 | 6.3* | -1 | -3
CCOC(=O)c1c(S(=O)(=O)Nc2ccc(C)cn2)c(C)n(C)c1C | -1 | 7.9* | 0 | 1 | 0 | 2
Cc1cccc(OCC(O)CN2C(C)(C)CC(O)CC2(C)C)c1C (stereo not given) | 0 | -2 | 1 | 2 | 1 | -1
O=C(CSc1ccc2nnc(CCNC(=O)c3ccccc3)n2n1)NCc1ccco1 | 0 | -2 | -1 | 0 | 3.9* | -1
O=C(Cn1cnc2ccccc2c1=O)c1ccc(Cl)cc1 | -1 | 3 | 3 | -1 | 1 | 11*
CCOc1cc(C(=S)N2CCOCC2)ccc1OC(=O)/C=C/c1ccc(OC)c(OC)c1 | -2 | -4 | -1 | -1 | 0 | 11*
COC(=O)[C@H](C)NC(=O)Nc1cc(Cl)ccc1C | -1 | 3 | -1 | 0 | -1 | 2
COc1ccc(OC)c2sc(N3CCc4ccccc4C3)nc12 | -1 | 1 | 0 | -1 | -1 | 1
CCC1CCCCN1CCCNC(=O)c1ccc2nc(N3CCCCC3)sc2c1 (stereo not given) | 1 | 3 | 5.6* | 1 | 2 | 11*
COc1ccc(NC(=O)c2ccc3c(c2)n(C)c(=O)n3C)cc1 | -2 | 1 | -2 | 6.4* | 0 | 0
Cc1cccc(NC(=O)CSc2ncnc3nc[nH]c23)c1 | -1 | -5 | -2 | 0 | 0 | -2
CCOC(=O)c1ccc(NC(=O)[C@@H]2CCC(=O)N2C2OC(=O)c3c2ccc(OC)c3OC)cc1 (stereo not given in full) | -2 | 2 | -4 | x | 1 | 2
